What all share (experiment): NCI-60 one-dose screen, 48 h (100 = growth as untreated, 0 = no growth, -100 = all killed)
Settings in all cases: 10 µM unless noted

Assay [1] relates to SK-MEL-2 melanoma.
In assay [2] the test system is EKVX NSCLC.
The test system of assay [3] is SN12C renal.
The subject of assay [4] is UO-31 renal.
For assay [5], the system named is TK-10 renal.
The test system of assay [6] is ACHN renal.
The test system of assay [7] is CAKI-1 renal.
Assay [8] deals with A498 renal.
Assay [9] has as its system CCRF-CEM leukemia.
For assay [10], the system named is MOLT-4 leukemia.
For assay [11], the system named is RPMI-8226 leukemia.
Assay [12] concerns OVCAR-8 ovarian.
The test system of assay [13] is OVCAR-5 ovarian.
For assay [14], the system named is IGROV1 ovarian.
Assay [15] relates to OVCAR-3 ovarian.
In assay [16] the test system is HS 578T breast.
In assay [17] the test system is NCI/ADR-RES ovarian.
In assay [18] the test system is SR leukemia.
The subject of assay [19] is OVCAR-4 ovarian.
Assay [20] deals with SK-OV-3 ovarian.

Our source for the growth values is PubChem BioAssay (NCI).

Compounds without any hit were thinned out: in the full panel of roughly 83,000, 20% have a hit.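 Compound tested at a single concentration for 48 hours in 96-well plates; a percent growth value below 10 was scored as active.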 Values without a mark were called inactive. Active and inactive are the calls of the source.

`COc1ccc(/C=C/c2c(C(=O)/C=C/c3ccc(Cl)cc3)c(C)nc3ccccc23)cc1`: the growth was 45.7% in assay [1]; 47.9% in assay [2]; 17.2% in assay [3]; -21.3% (active) in assay [4]; 56.2% in assay [5]; 13.5% in assay [6]. Besides, the growth in assay [7] is 29.5%; in [8], 39.6%; in [9], 5.29% (active); in assay [10] it was 4.01% (active); in assay [11] it was -28.6% (active); in [12], 20.9%. Besides, the growth in assay [13] was 16.9%; in assay [14], 13.6%; in [15], -4.96% (active); in [16], 34.4%; in [17], 12.4%.

Regarding `C/C(=C(/c1ccccc1)c1ccc(N2C(=O)c3cccc4c(N5CCN(C)CC5)ccc(c34)C2=O)cc1)c1ccccc1`, the growth was 116% in assay [1]; 77.2% in [3]; 66.9% in [4]; 114% in [5]; 89.5% in assay [6]; 86.7% in assay [7]. Moreover, the growth is 86.3% in assay [8]; 58% in assay [9]; 54.3% in [10]; -9.19% (active) in assay [18]; 83% in assay [12]; 91.9% in assay [13]. Besides, the growth in assay [19] was 56.6%; in [20] it was 106%; in [14], 69%; in [15] it was 82.7%; in assay [16] it was 97.9%; in assay [17] it was 84.9%.

In the case of `O=C(COc1ccc(/C=C2\Cc3ccc(Cl)cc3C2=O)cc1)Nc1nc2ccccc2s1`, the growth in [1] is 122%; in assay [3] it was 102%; in assay [4], 69.1%; in [5], 151%; in assay [6], 94.2%; in assay [7] it was 92.3%. Besides, the growth is 130% in [8]; 73.5% in assay [9]; 69.8% in [10]; 75.5% in assay [18]; 93.1% in assay [11]; 108% in assay [13]. Besides, the growth in assay [19] was 109%; in assay [20] it was 104%; in assay [14], -61.5% (active); in assay [15], 104%; in assay [16], 91%.

Take `COc1ccc(C(=O)C(C)C)c2ccccc12`: the growth in [1] is 97.9%; in [3], 109%; in assay [4] it was 90.8%; in assay [5] it was 90.5%; in assay [6] it was 100%; in assay [7], 97.9%. Besides, the growth in [8] was 99%; in assay [9] it was -25.6% (active); in [10] it was 97.2%; in assay [11] it was 82.5%; in [12] it was 126%; in assay [13], 98%. Also, the growth is 108% in assay [19]; 107% in [20]; 128% in [14]; 120% in assay [15]; 90.8% in assay [16]; 107% in assay [17].

Turning to `OC(c1ccccc1)C(NC(Cc1ccccc1)c1ccccc1)c1ccccc1` (stereo not given), the growth in assay [1] is 93.1%; in assay [3], 87.1%; in assay [4], 72.2%; in assay [5], 92.2%; in assay [6], 90.7%; in [7], 77.4%. Moreover, the growth in assay [8] is 74.6%; in [9], 93.3%; in assay [10], 71.2%; in assay [18] it was 91.4%; in assay [11], 73.6%; in assay [13] it was 90.8%. Further, the growth in assay [19] is 89.1%; in [20] it was 91.7%; in assay [14], 67%; in assay [15], 96.9%; in assay [16], 92.2%; in assay [17], 82.6%.

Regarding `CCCCOc1ccc(/C=N/NC(N)=S)cc1`, the growth is 85.1% in [1]; 67.5% in assay [3]; 43.7% in [4]; 77.3% in assay [5]; 92.3% in [6]; 83.7% in [7]. Moreover, the growth in [8] was 79.4%; in assay [9] it was 37.4%; in assay [10], 46%; in assay [18], 84.7%; in assay [11], 49.1%; in assay [13] it was 93.1%. The growth was 41.3% in assay [19]; 92.1% in assay [20]; 52.3% in assay [14]; 63.2% in assay [15]; 89.8% in assay [16].

Turning to `Cc1ccc2c(-c3cc(-c4ccccc4)nc(N)c3C#N)cc(=O)oc2c1`, the growth in assay [1] was 97.1%; in assay [3] it was 91.2%; in assay [4] it was 86.3%; in assay [5], 101%; in assay [6], 99.3%; in assay [7], 100%. Moreover, the growth was 63.6% in assay [8]; 105% in assay [9]; 94.5% in assay [10]; 100% in [18]; 101% in [11]; 96.9% in assay [13]. Moreover, the growth in assay [19] was 114%; in assay [20], 104%; in [14], 110%; in [15], 106%; in assay [16] it was 90.2%; in assay [17], 95.2%.

As for `CCCCn1c(-c2ccc(-c3nc(-c4ccc(Cl)cc4)no3)cc2)nc(-c2ccccc2)c1-c1ccccc1`, the growth in assay [1] was 103%; in assay [3], 83.2%; in assay [4] it was -5.33% (active); in assay [5] it was 126%; in [6], 60.3%; in assay [7], 82.4%. Moreover, the growth in assay [8] was 89.1%; in [9], 69.7%; in assay [10], 65.6%; in assay [18], 6.15% (active); in [12], 88.5%; in assay [13], 85.4%. Besides, the growth in assay [19] was 82%; in assay [20], 88.8%; in [14], 39.5%; in assay [15] it was 93.9%; in assay [16] it was 95.4%; in assay [17], 82.5%.

With `O=C(CCOCCNC(=O)COc1ccc2c(c1)OCC(c1ccc(F)cc1)C2=O)NCCCC(O)(P(=O)(O)O)P(=O)(O)O` (stereo not given), the growth in assay [1] was 104%; in assay [3], 103%; in assay [4] it was 95.3%; in assay [5], 114%; in assay [6], 102%; in assay [7], 94.7%. Besides, the growth was 89% in assay [8]; 96.7% in assay [9]; 99.3% in assay [10]; 108% in assay [11]; 104% in assay [12]; 103% in assay [13]. Moreover, the growth in assay [19] was 99.2%; in assay [20], 108%; in assay [14], 118%; in assay [15] it was 104%; in assay [16], 105%; in [17] it was 107%.

As for `CNc1ccc(Nc2cccc(C)c2)c2c1C(=O)c1ccccc1C2=O`, the growth is 60% in assay [1]; 80.4% in [3]; 58.3% in assay [4]; 100% in [5]; 78.1% in assay [6]; 131% in [7]. Besides, the growth in assay [8] is 89.2%; in [9], 102%; in assay [10], 85.1%; in [11], 74.3%; in assay [12], 99.6%; in assay [13], 91.4%. Moreover, the growth in assay [19] is 81.6%; in assay [20] it was 86.4%; in assay [14], 11.2%; in [15], 110%; in assay [16], 101%; in assay [17], 98.8%.

For `N#Cc1c(-c2ccc(Cl)cc2)nc(NCCO)[nH]c1=O`, the growth in assay [2] was 157%; in assay [3] it was 96.2%; in assay [4], 74.5%; in assay [5], 97.9%; in [6], 101%; in [7], 94.2%. Moreover, the growth in assay [8] was 125%; in assay [9], 113%; in assay [10], 99.5%; in assay [18], 99.5%; in assay [12], 103%; in assay [13], 91.6%. Moreover, the growth in assay [20] was 102%; in assay [15], 104%; in assay [16], 109%; in assay [17], 98.8%.

Turning to `CCCCCCCCCCCCCCCCCCOc1ccccc1CCCOP(=O)(O)OCC[N+](C)(C)C`, the growth was 74.1% in assay [2]; 60.9% in [3]; 68.5% in [4]; 1.65% (active) in [5]; 84.5% in [6]; 43.4% in [7]. Moreover, the growth in assay [8] was 54.1%; in assay [9], 34%; in assay [10], 33.7%; in assay [18], 11.4%; in assay [12], 64.8%; in assay [13], 75.6%. Further, the growth in assay [19] was 89.9%; in [20] it was 85%; in [14], 15.5%; in assay [15], 84.5%; in assay [16], 93.5%; in assay [17], 95.4%.

For the compound `NC1CCN(c2nc(Nc3cccc(C(F)(F)F)c3)c3c(=O)[nH]ccc3n2)CC1`, the growth in assay [2] was 4.44% (active); in assay [3] it was -75.8% (active); in [4] it was -80.8% (active); in assay [5] it was -26.9% (active); in assay [6] it was -70% (active); in assay [7], -13.8% (active). Also, the growth is 93.9% in [8]; -18.4% (active) in [9]; -37.9% (active) in assay [10]; -45.4% (active) in [11]; -44.7% (active) in [12]; 14.9% in assay [13]. Besides, the growth in assay [19] is -49.7% (active); in [20], -76.1% (active); in [14], -46.2% (active); in [15], -72.2% (active); in assay [16] it was -24.5% (active); in [17], -30.8% (active).

As for `COc1cc(C(=O)N/N=C/c2cc3cc(OCc4ccccc4)ccc3nc2OC)cc(OC)c1OC`, the growth in assay [2] is 85.4%; in assay [3], 87.9%; in assay [4], 81%; in assay [5], 72.1%; in assay [6] it was 95.2%; in assay [7] it was 98.2%. For the same compound, the growth was 95.6% in [8]; 65.9% in [9]; 62.5% in assay [10]; 35.6% in assay [11]; 68.4% in assay [12]; 86.9% in assay [13]. Moreover, the growth is 63.4% in assay [19]; 111% in assay [14]; 99.4% in [15]; 61.2% in [16]; 82.2% in assay [17].

As to `COc1cc(CCC[P+](c2ccccc2)(c2ccccc2)c2ccccc2)c(OC)c2c1OCO2`, the growth was 25.4% in assay [2]; 29.6% in assay [3]; 93.9% in [4]; 12.1% in assay [5]; 94.1% in [6]; 75.8% in assay [7]. The growth was 41.5% in assay [8]; 37.8% in assay [9]; 44.4% in assay [10]; 10.4% in [11]; 9.83% (active) in assay [12]; 64.6% in assay [13]. In addition, the growth in assay [19] was 11.1%; in [20], 27.2%; in assay [14] it was 32.5%; in assay [15], 5% (active); in [16] it was 38.4%; in assay [17] it was 98.5%.

As to `Cc1nc2ccccc2n1CC1C(=O)NC(=O)NC1=O`, the growth in [2] was 106%; in [3], 104%; in [4] it was 91.3%; in [5], 107%; in assay [6], 109%; in assay [7], 104%. For the same compound, the growth in assay [8] was -34.3% (active); in assay [9], 103%; in [10], 98.1%; in assay [11], 115%; in [12], 105%; in assay [13], 103%. Moreover, the growth is 107% in assay [19]; 107% in assay [20]; 106% in assay [14]; 119% in assay [15]; 110% in assay [16]; 99.3% in assay [17].

With `CCc1ccccc1-n1c(N)c(C#N)c(-c2ccc(Cl)cc2)c(C#N)c1=O`, the growth in [2] is 97.7%; in assay [3], 106%; in assay [4], 76.9%; in assay [5], 157%; in [6], 107%; in assay [7] it was 103%. In addition, the growth in [8] was 127%; in [9] it was -18.3% (active); in assay [10], 105%; in assay [11], 84.2%; in assay [12], 111%; in [13] it was 108%. The growth is 93.3% in assay [19]; 108% in assay [20]; 87% in assay [14]; 107% in assay [15]; 92.2% in assay [16]; 102% in assay [17].
